TPT1 inhibitor – inhibitors of Candida albicans tRNA 2'-phosphotransferase TPT1. 0.81% of 300,000 active. recombinant caTPT1, FP RNA substrate dephosphorylation. inhibition, % at 5 µM;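 active = inhibition above the mean of all tested compounds plus 3 SD, set per screening campaign, cut at about 24% in these data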;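 also: plate controls were DMSO alone for no effect and ferristatin control at 100 nM for full effect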
IDE act – activators of human insulin-degrading enzyme in cells; activation, % at 5.96 µM; 0.073% of 340,000 active; P14735; HEK cells, FAbeta-B cleavage, fluorescence polarization; 0% vehicle, 100% cell-free pure enzyme wells;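 active = activation above the mean of all tested compounds plus 3 SD, set per screening campaign, cut at about 17% in these data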
Target sequence (P14735 whole entry, looked up): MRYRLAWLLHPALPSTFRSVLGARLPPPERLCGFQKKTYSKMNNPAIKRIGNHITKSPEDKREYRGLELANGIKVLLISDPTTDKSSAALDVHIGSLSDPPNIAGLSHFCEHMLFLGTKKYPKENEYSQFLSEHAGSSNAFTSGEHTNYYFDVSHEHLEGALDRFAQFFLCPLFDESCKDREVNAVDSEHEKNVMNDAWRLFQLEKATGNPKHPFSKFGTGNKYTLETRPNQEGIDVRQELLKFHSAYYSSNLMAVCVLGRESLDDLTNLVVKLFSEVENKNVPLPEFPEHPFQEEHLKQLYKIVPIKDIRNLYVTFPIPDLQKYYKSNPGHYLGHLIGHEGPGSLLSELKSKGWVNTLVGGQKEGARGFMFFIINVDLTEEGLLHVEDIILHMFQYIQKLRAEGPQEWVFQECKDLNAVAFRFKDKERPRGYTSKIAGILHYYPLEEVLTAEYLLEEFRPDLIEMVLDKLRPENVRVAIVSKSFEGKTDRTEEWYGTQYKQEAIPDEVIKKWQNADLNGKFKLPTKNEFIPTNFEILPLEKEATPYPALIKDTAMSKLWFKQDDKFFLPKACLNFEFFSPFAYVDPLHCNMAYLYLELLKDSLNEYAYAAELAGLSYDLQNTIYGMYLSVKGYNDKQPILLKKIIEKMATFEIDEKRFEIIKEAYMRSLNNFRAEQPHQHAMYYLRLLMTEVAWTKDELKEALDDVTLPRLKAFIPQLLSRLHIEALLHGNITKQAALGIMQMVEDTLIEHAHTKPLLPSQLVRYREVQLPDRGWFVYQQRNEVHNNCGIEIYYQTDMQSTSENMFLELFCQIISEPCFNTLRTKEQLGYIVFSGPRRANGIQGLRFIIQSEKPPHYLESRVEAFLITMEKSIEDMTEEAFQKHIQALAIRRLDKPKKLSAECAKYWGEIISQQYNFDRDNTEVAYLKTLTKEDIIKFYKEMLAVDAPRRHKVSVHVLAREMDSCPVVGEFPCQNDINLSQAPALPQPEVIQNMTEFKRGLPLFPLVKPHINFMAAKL
Myeloid diff 2 – compounds promoting myeloid differentiation; ER-HoxA9 myeloid progenitors, lysozyme-GFP differentiation, flow cytometry; calls only at 10 µM; 1% of 360,000 active;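 active = normalized GFP-positive differentiation at or above the plate's own cutoff, the solvent-only control mean plus 3 SD; inconclusive = no clear call, values can overlap the other calls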;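 also: cells exposed to compound for four days before flow analysis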
CRFBP-R2 agonist – CRF-BP/CRF-R2 complex agonism; HEK293 CRF-R2/CRF-BP, calcium dye fluorescence (FLIPR); percent of saturating CRF peptide response; activation, % at 13.2 µM; 0.46% of 350,000 active;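 active = activation of at least 50%, plus an integration ratio under a set limit after plate pattern correction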;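 also: plate controls were neutral control wells without compound for no effect and CRF at EC100 for full effect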
IDE cell inh – inhibitors of human insulin-degrading enzyme in cells; HEK cells, FAbetaB cleavage, fluorescence polarization; P14735; 0.41% of 320,000 active; inhibition, % at 5.59 µM;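 active = percent inhibition above the average of all tested compounds plus 3 SD, set per screening campaign, cut at about 16% in these data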;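 also: IDE supplied by intact live HEK cells; FP after avidin binding of uncleaved biotin substrate so inhibition keeps polarization high; 0% = DMSO wells and 100% = 60 µM reference IDE inhibitor Ii1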
CRFR2-BP antag – blocks CRF-induced signaling of the CRF-BP/CRF-R2 complex | HEK293 CRF-R2/CRF-BP, CRF-induced calcium fluorescence | inhibition, % at 11.8 µM | 0.59% of 350,000 active | AID 588475;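 active = inhibition of the ligand-induced calcium signal above about 50% at the single tested concentration, limit read from the data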
Starred values were filed as active, the others as inactive; i = inactive; u = inconclusive; x = no result shown; + = active, no number. Most compounds without a hit are left out; they make up all but 2.6% or so of the library.

SMILES	TPT1 inhibitor	IDE act	Myeloid diff 2	CRFBP-R2 agonist	IDE cell inh	CRFR2-BP antag
CN(C(=O)c1ccc(S(=O)(=O)NC2CCCC2)cc1)C1CCCCC1	4.8	-0.3	i	50.8*	-1.0	-75.5
C[C@H]1CN(S(=O)(=O)c2c(F)cccc2F)CCN1S(=O)(=O)c1ccc2c(c1)OCCO2	x	3.1	i	10.6	2.5	5.2
CC1=CC(C)(C)N(C(=O)c2ccccc2)c2ccc(C)cc21	x	2.2	i	67.2*	x	-49.5
CN(CC(=O)Nc1cccc(F)c1)C(=O)CN1C(=O)C2CC=CCC2C1=O (centres undefined)	-0.1	3.0	i	-0.5	1.9	-0.4
COc1ccc(CCn2c(C)c(C(C)=O)c3cc(OC(=O)c4ccco4)ccc32)cc1OC	-1.7	-2.7	i	6.3	-2.9	16.4
COc1ccc2[nH]cc(C(=O)CN3CCCCC3)c2c1	3.2	2.7	i	59.1*	-3.5	-14.8
COc1ccc(C(=O)N(c2ccccc2)C2C=CS(=O)(=O)C2)cc1 (centres undefined)	-0.6	3.6	i	-0.5	0.2	52.1*
CC(C)NC(=S)NC(=O)c1ccc(-c2ccccc2)cc1	-2.0	-21.8	i	72.4*	8.5	-172.4
Cn1c(SCC(=O)c2ccc3c(c2)OCCO3)nnc1C(F)(F)F	2.1	4.4	i	-0.6	2.0	111.1*
O=[N+]([O-])c1cccn2cc(-c3ccc(Br)cc3)nc12	0.3	0.4	+	0.4	4.7	2.4
O=C(/C=C/c1cn(CC(O)CN2CCCCC2)c2ccccc12)c1ccccc1 (centres undefined)	x	-0.5	i	7.8	x	-18.4
Nc1cc2c3c(cccc3c1)C(=O)N(CCN1CCCC1)C2=O	-54.3	4.5	+	66.3*	-0.1	-55.7
COC(=O)c1sc(-c2ccc(C(C)(C)C)cc2)cc1NC(=O)CSCC(=O)O	-3.3	7.3	i	1.1	1.6	53.6*
COc1ccc(NC(=O)CN(C)C(=O)c2cccc(S(=O)(=O)N3CCN(c4ccc(F)cc4)CC3)c2)cc1	x	3.0	i	-0.5	x	79.3*
O=C(CCN1C(=O)/C(=C/c2ccccc2Cl)SC1=S)NC1CCCC1	0.6	-0.8	i	-3.2	0.0	5.3
O=C(CCS(=O)(=O)c1ccccc1)Nc1nc(-c2cccs2)cs1	3.0	-3.6	+	18.6	0.8	-68.3
C#CCOCCOCCOCCNc1nc(N2CCN(C(=O)CCCCCCCCCCNC(=O)[C@H](CCCCN)n3cc(CCO)nn3)CC2)nc(N2CCN(C(=O)CCCCCCCCCCNC(=O)[C@@H]([C@H](C)O)n3cc(C)nn3)CC2)n1	-2.3	12.4	i	10.5	5.9	-26.1
COc1ccc(CCNc2nc(N3CCOCC3)nc(N3CCOCC3)n2)cc1OC	-1.9	-3.4	i	-0.3	4.6	8.2
CC(=O)N1CC[n+]2c(-c3ccc(Cl)cc3Cl)csc21	-5.9	-6.4	i	0.8	16.7*	-23.9
Nc1ccc2sc(N)nc2c1	x	0.8	+	-1.0	2.5	4.9
CCC(C)(C(=O)NC1CCCC1)N(Cc1cccs1)C(=O)Cc1cccs1 (centres undefined)	0.2	4.2	i	-0.8	-1.6	-6.5
Cc1sc2ncnc(NCC3COc4ccccc4O3)c2c1C (centres undefined)	1.2	-9.4	+	0.8	10.4	16.9
CCCCCCCCSc1nnc2[nH]c(=O)cc(N)n12	-5.5	-1.1	i	-0.5	3.7	5.8
O=Cc1ccc(OCc2cn(CC(=O)c3ccc(O)cc3)nn2)cc1	x	1.4	i	2.8	x	-14.3
COc1ccc(N2CCN(C(=O)COC(=O)/C=C/c3ccc(C(F)(F)F)cc3)CC2)cc1	2.1	1.1	+	-1.1	1.8	-12.2
SMILES	TPT1 inhibitor	IDE act	Myeloid diff 2	CRFBP-R2 agonist	IDE cell inh	CRFR2-BP antag
COC(=O)c1csc(S(=O)(=O)N2CCOCC2)c1OC	-0.5	3.1	i	1.9	0.6	3.7
COc1ccc(NC(=O)CCCCC(=O)Nc2ccc(OC)cc2OC)c(OC)c1	0.1	-1.5	i	2.1	-1.1	58.6*
CCCCCCCC/C=C\CCCCCCCC(=O)NCCc1ccc(O)c(O)c1	0.0	17.4*	i	7.6	-2.5	-32.7
Cc1nn2c(N)c(-c3ccccc3)cnc2c1-c1ccccc1	-1.2	1.1	i	-0.5	-1.8	0.2
CN(c1ccccc1)S(=O)(=O)c1ccc(NC(=O)c2ccco2)cc1	-2.5	7.1	i	3.4	-4.0	-47.8
CC1(C)CC(=O)C2=C(C1)OC(N)=C(C#N)C2c1cc2c(cc1[N+](=O)[O-])OCO2 (centres undefined)	-61.7	-2.2	i	96.1*	4.8	-40.1
C#CCOCCOCCOCCNc1nc(N2CCN(C(=O)CCCCCCCCCCNC(=O)[C@H]([C@@H](C)CC)n3cc(CCCCCN)nn3)CC2)nc(N2CCN(C(=O)CCCCCCCCCCNC(=O)[C@@H]([C@H](C)O)n3cc(C)nn3)CC2)n1	-6.5	39.0*	u	6.8	-10.6	-20.0
CCC(C)c1c(O)nc(SCC(=O)N2CCCCC2)[nH]c1=O (centres undefined)	-0.6	3.0	i	-0.5	1.6	14.1
CC(=O)N1CCN(S(=O)(=O)c2cccc(C(=O)NCc3ccc(F)cc3)c2)CC1	x	5.5	i	1.5	8.9	89.3*
CCS(=O)(=O)CCSc1nc(C)cc(C)c1C#N	-3.3	4.0	i	-0.7	0.6	-16.9
O=[N+]([O-])c1ccc(N/N=C/c2sc(N3CCOCC3)nc2-c2ccccc2)c(S(=O)(=O)Nc2ccc(Cl)cc2)c1	x	0.2	+	83.0*	x	-54.6
CCN(c1ccccc1)S(=O)(=O)c1ccc(NC(=O)c2ccco2)cc1	-1.1	0.6	i	-2.3	-5.0	77.1*
COc1cccc(-c2cnc3c(NC=O)cc(-c4ccc(N(C)C)cc4)cn23)c1	x	x	i	x	x	x
Cc1ccc2c(c1)[C@@H]1[C@H](CO2)[C@H](c2ccccc2)[C@]2(C)C(=O)N[C@H](C)C(=O)N12	x	4.8	i	-1.6	-0.3	-13.0
O=C1NC(c2ccccc2)=C(c2nc3ccccc3s2)C(c2ccc(O)cc2)N1 (centres undefined)	1.9	1.6	+	8.8	3.9	-97.0
COc1ccc(-c2cc(C(=O)O)nc3ccc4ccccc4c23)cc1OC	1.7	5.2	i	-1.1	-1.2	58.0*
CC(C)(C)c1ccc(C(=O)O[C@H]2[C@H](Cc3ccccc3)NS(=O)(=O)[C@H]3C[C@@H]4C=C[C@]23O4)cc1	x	3.3	i	0.7	1.0	-4.8
Cc1sc2nc(C3CC3)nc(SCC(=O)N3c4ccccc4CC3C)c2c1C (centres undefined)	1.5	1.9	+	7.2	2.4	-17.9
Cc1ccc(NC(=S)Nc2cccc3cnccc23)cc1	-1.9	3.0	i	0.9	-2.9	-2.0
COC1=CC(C)C2CC3OC(=O)CC4C(C)=C(OC)C(=O)C(C2(C)C1=O)C34C (centres undefined)	x	x	i	x	x	x
C[C@@H]1CN([C@@H](C)CO)C(=O)c2cc(Br)cnc2O[C@H]1CN(C)C(=O)Nc1ccc(F)cc1	x	x	i	-1.4	x	0.7
NC(=O)C1(N2CCCCC2)CCN(C(=O)c2cccs2)CC1	-0.3	-2.8	+	-0.6	2.9	-18.9

Compound activity (PubChem BioAssay)
